From PubChem
Only some compounds are listed: those with a hit (about 19% of all), similar ones and a draw of the others.
TGFb SMAD3 inh – blocks TGF-b signaling; Potency, µM (top dose mostly 46.1 µM), for the others: top-dose activity, negative = inhibition, hits mostly inhibitors; 1.2% of 410,000 active; AID 588855; HepG2 CAGA-GFP TGF-b/SMAD3 reporter, GFP fluorescence, 18 h; TGF-beta stimulated, 500 pg/mL final; also: potency is read from the fitted curve at half-maximal effect; % is scaled to controls: 0 for no effect and ±100 for the full control effect; nearly all actives have a fitted effect of over 65% in size
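Inhibition of TGF-beta-driven CAGA-GFP reporter expression in HEPG2 cells is measured by cellular GFP fluorescence after 18 h stimulation with 500 pg/mL recombinant TGF-beta in 1% FBS medium at 37 degrees C.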
HepG2 tox – HepG2 cytotoxicity, counter-screen for TGF-b inhibitors. 0.76% of 410,000 active. AID 588856. Potency, µM (top dose mostly 46.1 µM), for inactives: at the top dose activity change, negative = cytotoxicity, most hits filed as cytotoxic. HepG2 CAGA-GFP viability, ATP luminescence, 18 h; also: potency is read from the fitted curve at half-maximal effect
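CellTiter-Glo luminescence gave cytotoxicity after 18 hours at 37 degrees C. The cells were HepG2 CAGA-GFP in 1% FBS DMEM, stimulated with 500 pg/mL TGF-beta after compound addition. %Activity was normalised to no-cell wells (complete cell-killing) and DMSO (no toxicity), and curves were fitted and classified.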
S-ASM inh – blocks human secretory acid sphingomyelinase; P17405; placental ASM, HMU-PC fluorogenic substrate, 60 min; Potency, µM (doses to about 57.5 µM), inactives show top-dose activity change, negative = inhibition, usual class: inhibitors; 0.006% of 340,000 active; also: potency is read from the fitted curve at half-maximal effect
Target sequence (P17405 47-631 limits assumed): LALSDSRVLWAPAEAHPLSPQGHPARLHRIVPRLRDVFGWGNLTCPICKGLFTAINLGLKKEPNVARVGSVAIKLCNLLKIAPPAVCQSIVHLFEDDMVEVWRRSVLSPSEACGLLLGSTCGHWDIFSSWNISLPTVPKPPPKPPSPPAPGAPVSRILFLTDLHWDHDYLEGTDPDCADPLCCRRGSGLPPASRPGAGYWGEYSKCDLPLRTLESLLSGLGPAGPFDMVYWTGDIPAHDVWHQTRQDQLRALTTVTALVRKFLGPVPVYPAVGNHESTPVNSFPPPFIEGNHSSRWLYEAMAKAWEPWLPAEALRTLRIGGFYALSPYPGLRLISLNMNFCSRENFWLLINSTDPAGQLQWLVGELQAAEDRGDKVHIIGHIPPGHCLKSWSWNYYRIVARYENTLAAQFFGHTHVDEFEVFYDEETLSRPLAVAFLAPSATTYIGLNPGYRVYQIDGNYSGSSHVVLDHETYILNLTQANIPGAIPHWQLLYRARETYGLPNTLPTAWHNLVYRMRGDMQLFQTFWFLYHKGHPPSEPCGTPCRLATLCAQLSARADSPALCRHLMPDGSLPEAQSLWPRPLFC
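Human placenta-derived ASM enzyme was preincubated with compound for 10 minutes at room temperature, then given fluorogenic substrate HMU-PC0 (9 uM final) for 60 minutes at 37 °C; a pH 10 stop preceded fluorescence reading at Ex 386/Em 447 nm.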
TDP1 cell noCPT – qHTS for Inhibitors of human tyrosyl-DNA phosphodiesterase 1 (TDP1): qHTS in cells in absence of CPT; DT40 Tdp1-/- hTDP1 cells, no CPT, ATP luminescence, 48 h; Potency, µM (highest dose often 46.2 µM), without a hit: top-dose activity change, negative = growth inhibition, hits mostly inhibitors; 15% of 420,000 active; also: potency is read from the fitted curve at half-maximal effect; % is scaled to controls: 0 for no effect and ±100 for the full control effect; nearly all actives have a fitted effect of over 55% in size
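Chicken DT40 Tdp1-/- cells complemented with human TDP1, screened without camptothecin (DMSO vehicle only), 400 cells/well. Compounds pin-transferred, cells incubated at 37 °C for at least 48 hr. Growth read as ATP-dependent luminescence (CellTiter-Glo, 30 min at RT).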
TDP1 cell CPT – growth inhibition of DT40 Tdp1-/-;hTDP1 cells with camptothecin (screen for TDP1 inhibitors). chicken DT40 Tdp1-/-;hTDP1 cells + 20 nM CPT, ATP luminescence, 48 h. Potency, µM (titrated, usually from 46.2 µM), inactives show at the highest dose activity change, negative = growth inhibition, actives largely listed as inhibitors. 12% of 420,000 active. AID 686979; also: potency is read from the fitted curve at half-maximal effect; % is scaled to controls: 0 for no effect and ±100 for the full control effect; nearly all actives have a fitted effect of over 55% in size
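Chicken DT40 Tdp1-/- cells stably complemented with human TDP1 were seeded at 400 cells/well in medium containing 20 nM camptothecin, exposed to pin-transferred compounds, and grown at 37 °C for at least 48 hr. Viability was read as ATP luminescence.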
IL1B secr inh – inflammasome signaling inhibition, IL-1 beta readout; activity change, % at 57.5 µM; 4.7% of 360,000 active; THP-1 LPS/ATP IL-1B secretion, AlphaLISA, 16 h; stronger effect = lower value; in the data active = activity change below about -50%; inconclusive = mostly about -30% to -49%; also: % is scaled to controls: 0 for no effect and ±100 for the full control effect
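THP-1 cells pretreated 1 hr with compounds (up to 57.5 uM final), then stimulated with LPS (250 ng/mL final) plus ATP (1.25 mM final); secreted IL-1B measured by AlphaLISA after 16 hr, decreased signal indicating inhibition.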
Numbers without * were called inactive; u = inconclusive; x = no result shown; [ ] = remark or other dose. Unless noted, calls follow the shape of the dose curve; as a rule, active = well fitted curve in the direction sought with a large enough effect; inconclusive = small, poorly fitted or top-dose-only effect, or another doubt; inactive = no such curve, though single readings can be large; an effect the other way counts as inactive or inconclusive.

SMILES	TGFb SMAD3 inh	HepG2 tox	S-ASM inh	TDP1 cell noCPT	TDP1 cell CPT	IL1B secr inh
CN1CCN(c2oc(-c3ccccc3)nc2S(=O)(=O)c2ccccc2)CC1	6.4%	-1.2%	2.1%	3.6%	5.0%	3.9
O=C(NC1CCCC1)C(c1ccsc1)N(C(=O)Cc1cccs1)c1ccccc1 (stereo not given)	-5.8%	7.6%	6.6%	-17.7%	-14.6%	-3.9
CCCCN(C(=O)c1ccc(S(=O)(=O)N(CC)CC)cc1)c1c(N)n(CCC)c(=O)[nH]c1=O	8.1%	-39.9%	4.5%	0.1%	-0.1%	-8.1
COc1ccc(-n2nccc2-c2nn(-c3cccc(OC)c3)c(=O)n(C)c2=O)cc1	-11.1%	-41.8%	-0.6%	u	u	x
CCCCn1c(CCC(=O)O)nc2cc(S(=O)(=O)N3CCCC3)ccc21	-2.8%	-10.6%	7.9%	2.2%	-2.1%	10.6
CCc1cccc(NC(=O)Cn2c(=O)n(Cc3ccccc3)c(=O)c3c2c2cc(OC)ccc2n3C)c1	0.0%	-12.4%	x	u	u	x
CCOc1ccc(N/C(SCc2cccc([N+](=O)[O-])c2)=C(/C#N)C(N)=O)cc1	1.7%	-16.9%	-0.3%	20.6µM*	u	-73.4*
CCc1ccc(S(=O)(=O)c2nnn3c2nc(NCc2cccc(OC)c2)c2cc(Cl)ccc23)cc1	-6.8%	-17.4%	x	u	u	x
Cc1cccc(NC(=S)NCCN2CCOCC2)c1C	-7.1%	-2.2%	-3.0%	1.3%	-0.6%	7.4
Cc1ccc(NC(=O)C2CCN(C(=O)NCc3ccccc3)CC2)cc1C	18.1%	12.9%	-1.0%	-22.0%	0.3%	16.8
COc1cccc(NC(=O)c2ccccc2OCC(=O)Nc2ccc(Br)cc2)c1	u	-11.9%	x	u	u	x
COc1ccc(OC)c(Nc2cc(C)nc3ccc(C)cc23)c1	u	-0.5%	1.8%	5.17µM*	4.61µM*	-77.3*
Cc1ccc(NC(=O)C2CCN(c3nc4ccccc4[nH]3)CC2)c(C)c1	0.0%	-31.5%	x	u	u	x
Cc1ccc(S(=O)(=O)Nc2cc3c(cc2NCc2ccccc2)n(C)c(=O)n3C)cc1	-9.9%	-28.7%	x	16.4µM*	9.2µM*	x
CCOC(=O)N1CCN(Cc2ccc3c(c2)CN(C(=O)c2ccc(C#CC(C)(C)O)o2)CCO3)CC1	x	x	x	9.2µM*	u	x
CN1CCN(C(=O)c2cc3c(c(-c4cccc(-c5cc6ccccc6o5)c4)n2)[C@@H](CCO)N(S(=O)C(C)(C)C)C3)CC1 (stereo not given in full)	u	-24.8%	x	u	u	-21.0
Cc1ccc(/C=N/NC(=O)CCCOc2ccc(Cl)cc2Cl)cc1[N+](=O)[O-]	-11.7%	-41.5%	-27.4%	-27.5%	-16.7%	-0.3
O=C(CCl)Nc1ccc2c(c1)OCO2	-15.2%	-52.2%	1.8%	u	13µM*	-97.4*
CCOC(=O)Cn1nc(-c2ccc(Cl)cc2)ccc1=O	23.8%	-2.4%	1.8%	u	u	-8.5
Cc1ccc(CNC(=O)C2CCN(C(=O)c3cnn(-c4ccccc4)c3-n3cccc3)CC2)cc1	x	-18.6%	x	9.2µM*	11.6µM*	x
COc1ccc(C(=O)N2CCOc3ccc(CN4CCN(c5ccccn5)CC4)cc3C2)o1	x	x	x	-21.9%	3.6%[9.04 µM]	x
Cn1c(=O)c2c(ncn2CCOc2ccc(Br)cc2)n(C)c1=O	-0.5%	-25.0%	-1.5%	16.4µM*	u	42.3
Cc1cccc(N2CCN(C3C(=O)Nc4ccccc4-n4nnnc43)CC2)c1C (stereo not given)	x	x	x	7.31µM*	11.6µM*	29.4
COC(=O)c1cccc(Nc2cc(C)nc(-c3ccccc3O)n2)c1	1.9%	-5.9%	-21.7%	16.4µM*	u	-3.0
O=S(=O)(Nc1ccc(S(=O)(=O)Nc2ccccc2)cc1)c1ccccc1	1.2%	-24.9%	-1.4%	-20.8%	u	11.9
SMILES	TGFb SMAD3 inh	HepG2 tox	S-ASM inh	TDP1 cell noCPT	TDP1 cell CPT	IL1B secr inh
COc1ccccc1-c1nnc(SCC(=O)Nc2ccccc2F)o1	u	-13.8%	x	20.6µM*	20.6µM*	x
NC(=O)c1nc(-c2ccccc2)c(-c2ccccc2)[nH]c1=O	0.2%	1.7%	6.2%	2.31µM*	0.581µM*	-15.0
O=C1CCN(Cc2cccc(C(F)(F)F)c2)CCN1Cc1ccccn1	x	x	x	-7.6%	4.0%[9.04 µM]	x
Cc1ccc(-c2csc(C(O)c3cccc(Cl)c3)n2)cc1C (stereo not given)	12.6µM*	-54.5%	x	u	u	-7.1
Cc1ccc(-c2nc(CSCC(=O)N3CCOCC3)c(C)o2)cc1	-13.3%	-19.3%	-2.5%	-15.7%	-2.6%	18.3
CCCNC(=S)N1CCC(C(=O)c2ccc(OC)cc2)CC1	-1.1%	-1.3%	-0.8%	20.6µM*	-26.9%	-2.1
CCN(CC)c1ccc([N+](=O)[O-])cc1C(=O)N1CCOCC1	-17.4%	-4.1%	-4.8%	-5.7%	1.6%	-1.5
COc1ccc(Cl)cc1NC(=O)Nc1ccccc1C(N)=O	-7.0%	-12.8%	-4.8%	8.2µM*	18.4µM*	20.0
CCn1c2ccccc2c2cc(NC(=O)c3ccco3)ccc21	-4.1%	-0.7%	-5.4%	u	u	-52.3*
O=C(CSc1nc2ccccc2c(=O)n1Cc1ccco1)N1CCCCCC1	-16.1%	-30.2%	-1.5%	u	20.6µM*	u
CC(=O)c1ccc(NC(=O)c2cc(CC(C)C)nc3ccccc23)cc1	-7.0%	-89.8%	-8.7%	u	u	-22.2
CCNC(=O)COc1ccc(F)cc1C(=O)c1cnn(-c2ccccc2)c1	-2.4%	-15.1%	-0.9%	u	u	u
CCOC(=O)N1CCC(NC(=O)c2ccc3c(c2)N(Cc2ccc(F)cc2)C(=O)c2ccccc2S3=O)CC1 (stereo not given)	u	-9.3%	x	u	16.4µM*	x
Cc1ccc(C)c2[nH]c(=O)c(CN(CCN3CCOCC3)Cc3nnnn3CC3CCCO3)cc12 (stereo not given)	-18.3%	-5.7%	4.3%	-8.5%	-18.0%	-2.6
CCOC(=O)C(C)/C(C)=N/NC(N)=S (stereo not given)	u	-36.7%	3.2%	u	18.4µM*	-60.1*
CC(=O)Nc1ccc(-c2csc(NC(=O)C3CCN(S(=O)(=O)c4cccs4)CC3)n2)cc1	-18.4%	-27.2%	-8.1%	8.2µM*	16.4µM*	20.1
O=C(c1cc([N+](=O)[O-])ccc1Cl)N1CCN(c2ccccc2)CC1	-16.6%	-19.3%	-0.3%	-18.4%	22.3%	-7.8
